OTUD3 block: human OTUD3 deubiquitinase inhibition; Q5T2D3; purified OTUD3, Ub-rhodamine fluorescence, 2 h; inhibition, % at 25 µM; 47,000 tested, 0.7% active
USP28 block: blocks human USP28 ubiquitin-rhodamine cleavage; Q96RU2; purified USP28, Ub-rhodamine cleavage fluorescence, 30 min; inhibition, % at 25 µM; 47,000 tested, 3% active; AID 1645857
USP8 inh: inhibitors of human USP8 deubiquitinase. inhibition, % at 20 µM. purified USP8, Ub-rhodamine cleavage fluorescence, 30 min. 47,000 tested, 4.2% active
UCHL1 inh: human UCHL1 deubiquitinase inhibition | purified UCHL1, Ub-rhodamine cleavage fluorescence | inhibition, % at 20 µM | 47,000 tested, 0.2% active | AID 1645859
USP7 inh: blocks human USP7 ubiquitin-rhodamine cleavage; Q93009; purified USP7, Ub-rhodamine cleavage fluorescence; inhibition, % at 20 µM; 47,000 tested, 0.3% active
USP10 block: human USP10 deubiquitinase inhibition; Q14694; purified USP10, Ub-rhodamine fluorescence, 60 min; inhibition, % at 20 µM; 47,000 tested, 1.1% active; AID 1645856
Target sequence (Q14694 whole entry, looked up): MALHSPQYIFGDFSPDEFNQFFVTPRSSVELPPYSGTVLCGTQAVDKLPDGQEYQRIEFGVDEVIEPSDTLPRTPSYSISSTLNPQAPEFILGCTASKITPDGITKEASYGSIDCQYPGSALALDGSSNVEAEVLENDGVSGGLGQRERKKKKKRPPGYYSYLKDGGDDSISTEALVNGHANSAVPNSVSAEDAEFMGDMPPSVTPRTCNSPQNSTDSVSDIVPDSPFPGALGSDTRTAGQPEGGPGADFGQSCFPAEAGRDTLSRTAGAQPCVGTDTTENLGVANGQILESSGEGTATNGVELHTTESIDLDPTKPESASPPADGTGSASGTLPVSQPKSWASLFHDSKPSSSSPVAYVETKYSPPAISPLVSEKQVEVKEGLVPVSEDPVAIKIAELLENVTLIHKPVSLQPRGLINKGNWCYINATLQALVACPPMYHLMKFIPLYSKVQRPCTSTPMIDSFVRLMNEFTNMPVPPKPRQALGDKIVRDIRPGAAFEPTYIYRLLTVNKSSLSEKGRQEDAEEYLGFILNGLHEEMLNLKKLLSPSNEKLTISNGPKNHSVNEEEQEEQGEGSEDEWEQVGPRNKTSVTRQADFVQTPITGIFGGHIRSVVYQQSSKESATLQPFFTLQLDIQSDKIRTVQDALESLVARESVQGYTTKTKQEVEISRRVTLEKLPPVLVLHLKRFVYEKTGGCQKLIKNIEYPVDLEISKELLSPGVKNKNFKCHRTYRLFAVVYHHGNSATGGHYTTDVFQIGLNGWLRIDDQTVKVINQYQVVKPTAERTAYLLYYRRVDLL
An asterisk follows results filed as active. Shown are actives, neighbours in structure and some others; about 6.8% of the full set was active somewhere. Rule as the data show it: active = inhibition above about 30%; inactive = the rest.

Results for O=C1Nc2ccc(S(=O)(=O)NCCCO)c3cccc1c23 ?
OTUD3 block: 6.4; USP28 block: 14.3; USP8 inh: 1.0; UCHL1 inh: 0.0; USP7 inh: 3.0; USP10 block: -8.8

How did COc1ccc(-c2nn3c(Nc4ccc(NC(C)=O)cc4)cc(C)nc3c2C)cc1OC do in these assays?
OTUD3 block: 1.5; USP28 block: -5.4; USP8 inh: 17.3; UCHL1 inh: 7.5; USP7 inh: 5.1; USP10 block: 0.5

What do the screens show for `O=C(COc1coc(CN2CCc3ccccc3C2)cc1=O)Nc1cccc(F)c1`?
OTUD3 block: 5.7; USP28 block: 18.8; USP8 inh: 30.4*; UCHL1 inh: 4.8; USP7 inh: 5.1; USP10 block: 5.9

How did COC[C@H]1CCCN1C(=O)CC[C@H]1CNC(=O)[C@@H]2[C@@H](CCN2C2CCOCC2)N1C do in these assays?
OTUD3 block: 14.3; USP28 block: 30.8*; USP8 inh: 40.2*; UCHL1 inh: 6.9; USP7 inh: -7.2; USP10 block: -0.5

What do the screens show for `COc1ccc(-c2c(C)nc3c(-c4ccsc4)cnn3c2N)cc1`?
OTUD3 block: 7.0; USP28 block: 9.4; USP8 inh: 31.5*; UCHL1 inh: -0.5; USP7 inh: 2.0; USP10 block: 3.0

What do the screens show for `CC(C)c1ccc(C(C(=O)NC2CCCCC2)N(C(=O)c2cnccn2)c2cccc(F)c2)cc1` (centres undefined)?
OTUD3 block: 18.1; USP28 block: 15.6; USP8 inh: 30.4*; UCHL1 inh: 6.9; USP7 inh: 8.5; USP10 block: 2.9

What do the screens show for `Cc1nc(-c2ccccc2)sc1C(=O)Nc1ccc2c(c1)OCCO2`?
OTUD3 block: 10.8; USP28 block: 49.5*; USP8 inh: 8.5; UCHL1 inh: 5.1; USP7 inh: -2.2; USP10 block: 9.0

Results for CCc1ccc(-c2nc(SCC(=O)c3c(N)n(C4CC4)c(=O)[nH]c3=O)n[nH]2)cc1 ?
OTUD3 block: -46.3; USP28 block: -58.5; USP8 inh: 36.1*; UCHL1 inh: -3.5; USP7 inh: 1.8; USP10 block: -8.7

Results for Cc1nc(-c2cccc(NC(=O)c3ccc4c(c3)OCO4)c2)no1 ?
OTUD3 block: -37.0; USP28 block: -39.5; USP8 inh: -21.2; UCHL1 inh: -7.2; USP7 inh: -1.5; USP10 block: -6.8

How did Cc1ccc2ccc3c(c2n1)OC(N)=C(C#N)C3c1ccncc1 (centres undefined) do in these assays?
OTUD3 block: -12.3; USP28 block: -19.9; USP8 inh: 65.9*; UCHL1 inh: -4.4; USP7 inh: -5.2; USP10 block: -1.9

Results for Cc1c(-c2nnc(-c3ccccn3)o2)nnn1-c1cccc(Cl)c1 ?
OTUD3 block: 20.4; USP28 block: 94.2*; USP8 inh: 0.8; UCHL1 inh: 1.0; USP7 inh: -32.3; USP10 block: -0.2

Results for CN1C(=O)c2cc(NC(=O)c3ccncc3)ccc2N2CCN=C12 ?
OTUD3 block: 8.5; USP28 block: 0.0; USP8 inh: -35.2; UCHL1 inh: 0.2; USP7 inh: -0.2; USP10 block: -0.3

Results for O=C(Cn1ccc2ccn(Cc3ccccc3)c2c1=O)Nc1ccccc1Cl ?
OTUD3 block: 5.6; USP28 block: 8.3; USP8 inh: 77.2*; UCHL1 inh: -3.6; USP7 inh: 16.7; USP10 block: 26.5

What do the screens show for `O=S(=O)(Nc1ccc2ccccc2c1)c1ccc2c(c1)OCCCO2`?
OTUD3 block: 5.4; USP28 block: 6.3; USP8 inh: 17.6; UCHL1 inh: 6.3; USP7 inh: 5.2; USP10 block: 10.7

Results for Cc1nc2sc3c(c2c2nc(CCC(=O)O)nn12)CC(C)CC3 (centres undefined) ?
OTUD3 block: 4.6; USP28 block: 0.8; USP8 inh: 3.9; UCHL1 inh: 2.2; USP7 inh: 5.6; USP10 block: 2.2

What do the screens show for `O=C(NCc1ccc(Cl)cc1)[C@@H]1Cc2nc[nH]c2CN1Cc1ccccc1`?
OTUD3 block: -2.6; USP28 block: -4.7; USP8 inh: 24.3; UCHL1 inh: -4.0; USP7 inh: -50.5; USP10 block: -7.9

How did COc1ccc(C(=O)Nc2ccc3nc(C)c(C)nc3c2)cc1 do in these assays?
OTUD3 block: -4.9; USP28 block: 21.4; USP8 inh: -7.5; UCHL1 inh: 0.0; USP7 inh: 3.2; USP10 block: 0.1

How did CCOc1ccc(S(=O)(=O)NCc2ccccc2Cl)c2ccccc12 do in these assays?
OTUD3 block: 24.0; USP28 block: 20.2; USP8 inh: 30.4*; UCHL1 inh: 11.2; USP7 inh: 16.1; USP10 block: 14.5

How did Nc1c(C(=O)c2ccco2)sc2c1c(=O)[nH]c(=O)n2Cc1ccc2c(c1)OCO2 do in these assays?
OTUD3 block: -61.9; USP28 block: -57.9; USP8 inh: 53.7*; UCHL1 inh: -4.3; USP7 inh: -4.1; USP10 block: -7.5

How did O=C(c1cnn2c(C(F)(F)F)cc(-c3ccccc3)nc12)N1CCN(c2ncccn2)CC1 do in these assays?
OTUD3 block: -0.7; USP28 block: 17.2; USP8 inh: -93.8; UCHL1 inh: -2.6; USP7 inh: 1.5; USP10 block: 0.0

What do the screens show for `O=C(NC1CC1)c1ccc2c(=O)n(-c3ccc(F)cc3)cnc2c1`?
OTUD3 block: -1.7; USP28 block: -20.2; USP8 inh: 61.7*; UCHL1 inh: -2.5; USP7 inh: -6.9; USP10 block: -1.3

How did COc1ccc(C(=O)Nc2cccc(CCc3nc4ccc(C)cc4[nH]3)c2)cc1OC do in these assays?
OTUD3 block: -1.3; USP28 block: 17.7; USP8 inh: 10.6; UCHL1 inh: 5.8; USP7 inh: 8.5; USP10 block: -3.6

How did CCN1CCN(CCNC(=O)c2cc3cn(C4CC4)cc3s2)CC1 do in these assays?
OTUD3 block: -21.0; USP28 block: -18.8; USP8 inh: -9.9; UCHL1 inh: -7.0; USP7 inh: -10.1; USP10 block: -9.4

Results for COc1ccc(N2CCn3c(SCC(=O)Nc4cccc(C(F)(F)F)c4)nnc32)cc1 ?
OTUD3 block: -6.7; USP28 block: -6.7; USP8 inh: -14.6; UCHL1 inh: -1.6; USP7 inh: 2.0; USP10 block: 13.6

What do the screens show for `OCCNc1nnc2c(n1)[nH]c1ccccc12`?
OTUD3 block: -9.4; USP28 block: -11.2; USP8 inh: -0.5; UCHL1 inh: -2.2; USP7 inh: -1.4; USP10 block: 0.3

Results for COC(=O)c1c(OC)cc2c(c1C)Oc1c(Cl)c(O)c(Cl)c(C)c1C(=O)O2 ?
OTUD3 block: 6.7; USP28 block: 21.2; USP8 inh: -4.0; UCHL1 inh: 3.0; USP7 inh: 7.9; USP10 block: 31.9*

How did Cc1nnc2ccc(-c3noc(Cc4cccc(F)c4)n3)cn12 do in these assays?
OTUD3 block: -4.4; USP28 block: 10.3; USP8 inh: -5.5; UCHL1 inh: -0.1; USP7 inh: -2.1; USP10 block: -0.8

How did O=c1[nH]c2c(cc1CNCCc1ccccc1)c(-c1ccc(F)cc1)nn2-c1ccccc1 do in these assays?
OTUD3 block: -2.7; USP28 block: -14.7; USP8 inh: 65.8*; UCHL1 inh: -4.8; USP7 inh: 7.5; USP10 block: 0.7
